# High-throughput results: PubChem BioAssay, National Center for Advancing Translational Sciences (NCATS)
# Shiga inhibitor: Shiga toxin inhibition; Vero cells, Shiga toxin protein synthesis inhibition reporter; AID 2315; 290,000 compounds, 9.2% hits; inhibition, % at 38.7 µM; in the data active = inhibition mostly above about 28%, no sharp cut-off; inactive = mostly below about 43%; also: 0% is about no effect
# Cycloheximide cs: counter-screen for Shiga toxin inhibitors: cycloheximide protein synthesis inhibition; cell reporter, cycloheximide protein synthesis inhibition counterscreen; AID 2314; 300,000 compounds, 12% hits; max response, %; in the data active = max response mostly above about 13%, no sharp cut-off; inactive = mostly below about 14%; also: read at 38.3 µM for the half of the compounds with a filed dose; 0% is about no effect
# TbPYK inhibitor: blocks Trypanosoma brucei pyruvate kinase; Q57TT1; 410,000 compounds, 0.12% hits; TbPYK enzyme, Kinase-Glo Plus ATP luminescence, 45 min; Potency, µM (titrated, usually from 76.8 µM), for inactives: at the top dose activity, negative = inhibition, hits mostly inhibitors; also: potency is read from the fitted curve at half-maximal effect; % is scaled to controls: 0 for no effect and ±100 for the full control effect; nearly all actives have a fitted effect of over 50% in size
#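 In this concentration-response screen, enzyme-free wells defined baseline while DMSO plates tracked drift. Each reaction combined TbPYK, substrate, compound and 130 uM ADP for 45 min at room temperature. Kinase-Glo Plus luminescence gave the signal.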
# SARS PLpro yeast: SARS-CoV PLP inhibition in yeast | S. cerevisiae expressing SARS-CoV PLpro, growth rescue | Potency, µM (doses to about 32.9 µM), for inactives: at the highest dose activity, positive = growth rescue, hits mostly activators | 330,000 compounds, 0.19% hits | AID 485353; calls by dose curve; also: potency is read from the fitted curve at half-maximal effect; 0% is about no effect; nearly all actives have a fitted effect of over 55% in size
# NS1 function inh: blocks influenza NS1 protein function. AID 2326. Potency, µM (doses to about 46.1 µM), without a hit: at the highest dose activity, positive = more growth. 270,000 compounds, 0.4% hits; calls by dose curve; also: potency is read from the fitted curve at half-maximal effect; actives are rising curves; nearly all actives have a fitted effect of over 50% in size
#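 In this qHTS, NS1 from influenza A is expressed in budding yeast, where it slows growth. Cells are switched from glucose to 2% galactose medium (pH 6.0, -URA), treated with compound, and growth recovery is read at OD600.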
# LmPK inhibitor: LmPK (Leishmania mexicana) enzyme inhibition | Q27686 | purified LmPK, Kinase-Glo ATP luminescence, 1 h | Potency, µM (highest dose often 57.5 µM), without a hit: top-dose activity change, negative = inhibition, most hits filed as inhibitors | 290,000 compounds, 0.37% hits | AID 1721; also: potency is read from the fitted curve at half-maximal effect; % is scaled to controls: 0 for no effect and ±100 for the full control effect
# Target sequence (Q27686 whole entry, looked up): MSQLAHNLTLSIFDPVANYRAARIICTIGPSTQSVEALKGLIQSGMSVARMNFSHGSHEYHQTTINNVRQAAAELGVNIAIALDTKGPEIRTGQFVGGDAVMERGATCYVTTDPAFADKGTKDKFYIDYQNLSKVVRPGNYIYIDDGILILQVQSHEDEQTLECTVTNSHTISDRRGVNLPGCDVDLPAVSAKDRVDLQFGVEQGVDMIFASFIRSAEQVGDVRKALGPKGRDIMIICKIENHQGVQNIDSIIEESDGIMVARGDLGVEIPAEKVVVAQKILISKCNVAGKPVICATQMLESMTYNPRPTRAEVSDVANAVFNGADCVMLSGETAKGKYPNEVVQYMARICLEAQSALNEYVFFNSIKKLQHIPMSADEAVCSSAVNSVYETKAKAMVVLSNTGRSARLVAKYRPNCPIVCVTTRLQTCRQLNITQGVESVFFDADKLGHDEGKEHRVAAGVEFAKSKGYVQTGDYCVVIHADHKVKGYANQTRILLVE
#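 Purified LmPK (0.1 nM) converted ADP (0.1 mM) to ATP with PEP (0.5 mM) in imidazole buffer pH 7.2 with KCl and MgCl2, 1 h at room temperature. ATP was read by Kinase-Glo luminescence; data normalized to uninhibited and no-enzyme controls.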
# * hit, by the source's call; ? = inconclusive; nt = not tested or not shown; + = active, no number. The sample as a whole holds a higher share of hits than the screen did. Unless noted, calls follow the shape of the dose curve; as a rule, active = well fitted curve in the direction sought with a large enough effect; inconclusive = small, poorly fitted or top-dose-only effect, or another doubt; inactive = no such curve, though single readings can be large; an effect the other way counts as inactive or inconclusive.
SMILES,Shiga inhibitor,Cycloheximide cs,TbPYK inhibitor,SARS PLpro yeast,NS1 function inh,LmPK inhibitor
CC(C)(C)OC(=O)NS(=O)(=O)Nc1ccccc1Br,-8,13,nt,nt,nt,nt
COc1cccc(CNC(=O)c2ccc3nc(-c4ccccc4)c(-c4ccccc4)nc3c2)c1OC,nt,nt,-6%,nt,nt,nt
c1csc(-c2cnc3ccccc3n2)c1,75*,29*,1%,1%,-17%,15%
Cc1cccc(Cc2nnc(CCC(=O)N(C)CCc3ccccc3)o2)c1,61*,48*,1%,-2%,-16%,-2%
CCCN(CC(=O)Nc1ccccc1OC)C(=O)c1nc2nc(C)ccn2n1,nt,nt,-1%,-1%,nt,nt
Cc1cnc(C(=O)N2CCCC(N3CCN(c4cccc(C(F)(F)F)c4)CC3)C2)cn1 (configuration not stated),-4,0,-2%,-9%,-23%,-5%
Cc1ccsc1C(=O)OCC(=O)N1C(C)CCCC1C (configuration not stated),nt,nt,0%,9%,nt,nt
CN1C(=C2C(=O)OC(C)(C)OC2=O)Sc2ccccc21,117*,44*,0%,4%,-9%,-7%
Cc1ccc(-n2cc(CN3CCN(c4ccccn4)CC3)c(-c3ccc(F)cc3)n2)cc1,33,4,1%,-4%,2%,-3%
Cc1ccc(NC(=O)c2cccc(S(C)(=O)=O)c2)cc1,97*,33*,0%,0%,nt,2%
O=C(CSc1nc2ccccc2n1Cc1ccccc1)N/N=C/c1ccccc1C(=O)O,23,-1,0%,0%,9%,-4%
CCSc1nc(=O)n(-c2ccccc2)c(C)c1C(C)=O,33*,16*,3%,0%,-4%,-9%
COc1ccc(-c2n[nH]c(=S)n2-c2ccccc2C)cc1,1,-1,?,-1%,-44%,28µM*
O=C(/C=C/c1ccccc1)Nc1cccc(S(=O)(=O)Nc2ccccc2F)c1,39*,10,?,-22%,0%,-1%
COCCN1C(=O)C(=O)/C(=C(/O)c2ccc(S(=O)(=O)N3CCCCC3)cc2)C1c1ccc(O)c(OC)c1 (configuration not stated),-9,-4,-2%,3%,-2%,8%
CCNC(=S)NNC(=O)c1ccoc1C,-5,-3,-3%,6%,7%,-2%
COc1ccc(CCC2(C)NC(=O)N(C(C)C(=O)Nc3ccccc3F)C2=O)cc1 (configuration not stated),nt,nt,-3%,2%,nt,nt
COc1cccc(NC(=S)Nc2cc(C)cc(C)n2)c1,56*,49*,5%,2%,-3%,0%
O=c1oc2ccccc2cc1NCc1ccccc1O,123*,55*,-2%,-41%,-85%,-3%
Cc1ccc2c(c1)C(=O)C(=O)N2Cc1ccccc1,nt,nt,-8%,2%,nt,nt
COc1ccc(C(C)=O)cc1Cn1nnc(-c2ccccc2Br)n1,3,1,0%,1%,0%,4%
COc1ccc2c(c1)Cc1sc(NC(=O)c3ccco3)nc1-2,62*,74*,-18%,-9%,-2%,1%
O=C(Nc1nccs1)c1ccc(-c2ccc([N+](=O)[O-])cc2)o1,120*,26*,-3%,-1%,5%,-5%
Cc1ccnc(NC(=O)Nc2ccc(Br)cc2Cl)c1,91*,47*,-10%,1%,nt,-3%
Cc1ccnc(NC(=O)COc2ccc3oc4c(c3c2)CCCC4)c1,66*,43*,-10%,3%,-7%,2%
SMILES,Shiga inhibitor,Cycloheximide cs,TbPYK inhibitor,SARS PLpro yeast,NS1 function inh,LmPK inhibitor
COc1ccc2[nH]c(-c3ccc(C)cc3)cc(=O)c2c1,47,32*,-15%,9%,0%,-30%
CCCc1cc(=O)[nH]c(Nc2ccccc2O)n1,nt,nt,0%,nt,nt,nt
Brc1ccccc1OCCCN1CCOCC1,50*,32*,-15%,8%,10%,0%
CCCCCNC(=O)c1c[nH]c2ccc(S(=O)(=O)N3CCC(C)CC3)cc2c1=O,nt,nt,5%,nt,nt,nt
Nc1nc(Nc2cccc(C(F)(F)F)c2)sc1C(=O)c1ccccc1,nt,nt,1%,nt,nt,nt
Cc1ccccc1-n1sc2cc(F)ccc2c1=O,41,19,8.9µM*,-22%,nt,21%
CCC1Oc2ccccc2N(CC(=O)NCc2ccco2)C1=O (configuration not stated),19,-1,2%,24%,-5%,0%
